The list is not random: actives were taken first. Their share in the collection is about 12%.
BAZ2B inh: BAZ2B (human) inhibition; Q9UIF8; AlphaScreen BAZ2B-H3K14Ac peptide displacement; Potency, µM (titrated, usually from 114 µM), for inactives: top-dose activity change, negative = inhibition, most hits filed as inhibitors; AID 504333; 4.4% of 360,000 active; further: on the % scale 0 is the no-effect control and ±100 the full control effect; nearly all actives have a fitted effect of over 60% in size
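BAZ2B 50 nM plus b-H3(5-23)K14Ac 50 nM, PBS pH 7.4/0.01% Tween-20, 30 min RT; compound added (max 110 uM), 30 min RT; streptavidin donor/Ni-chelate acceptor beads 10 ug/mL final, 20 min dark; AlphaScreen read.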
G9a block: inhibitors of human histone lysine methyltransferase G9a | 8.8% of 350,000 active | Potency, µM (doses to about 102 µM), for the others: at the highest dose activity, negative = inhibition, most hits filed as inhibitors | Q96KQ7 | AID 504332 | G9a H3K9 monomethylation, AlphaScreen, 2 h; further: on the % scale 0 is the no-effect control and ±100 the full control effect; nearly all actives have a fitted effect of over 75% in size
Target sequence (Q96KQ7 913-1193 limits assumed): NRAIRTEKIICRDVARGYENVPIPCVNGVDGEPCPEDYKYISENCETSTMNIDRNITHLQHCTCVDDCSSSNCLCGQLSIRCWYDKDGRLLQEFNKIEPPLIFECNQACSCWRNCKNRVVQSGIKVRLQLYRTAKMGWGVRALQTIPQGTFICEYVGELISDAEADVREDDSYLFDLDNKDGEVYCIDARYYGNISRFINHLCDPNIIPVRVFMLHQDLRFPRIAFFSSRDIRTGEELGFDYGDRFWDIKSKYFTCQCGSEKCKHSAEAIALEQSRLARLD
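Quantitative HTS format: methyltransferase activity on a biotin-tagged H3K9 peptide is measured by AlphaScreen, using a rabbit anti-monomethyl-H3K9 antibody with streptavidin donor and anti-IgG acceptor beads. Final levels are 20 nM enzyme, 500 nM peptide, 20 uM SAM; 2 h RT.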
JMJD2A Tudor: JMJD2A Tudor domain (human) inhibition | O75164 | AlphaScreen JMJD2A-Tudor / H3K4me3 peptide binding | Potency, µM (top dose mostly 114 µM), for inactives: top-dose activity change, negative = inhibition, hits mostly inhibitors | 4.4% of 390,000 active | AID 504339; further: on the % scale 0 is the no-effect control and ±100 the full control effect; nearly all actives have a fitted effect of over 50% in size
Sfp PPTase inh: Sfp phosphopantetheinyl transferase inhibition. 3.5% of 310,000 active. Potency, µM, without a hit: largest response in the series, negative = inhibition, usual class: inhibitors. Q9F4F7. Biochemical Sfp PPTase activity, qHTS;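 further: the enzyme is Sfp with the accession as filed and its product quenches rhodamine fluorescence; 0% = enzyme reaction without inhibitor and -100% = no enzyme wells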
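Compounds were incubated with enzyme (final 15 nM) for 15 min at room temperature before substrate addition started the reaction. Fluorescence at 525 nm excitation, 598 nm emission was recorded immediately and after 30 minutes.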
HP1b chromo inh: HP1-beta chromodomain-methylated histone interaction inhibition; 0.56% of 390,000 active; AID 540317; P83916; AlphaScreen HP1-beta / biotin-H3K9me3 peptide binding; Potency, µM (doses to about 114 µM), for inactives: at the top dose activity change, negative = inhibition, hits mostly inhibitors; further: nearly all actives have a fitted effect of over 70% in size
Target sequence (P83916 whole entry, looked up): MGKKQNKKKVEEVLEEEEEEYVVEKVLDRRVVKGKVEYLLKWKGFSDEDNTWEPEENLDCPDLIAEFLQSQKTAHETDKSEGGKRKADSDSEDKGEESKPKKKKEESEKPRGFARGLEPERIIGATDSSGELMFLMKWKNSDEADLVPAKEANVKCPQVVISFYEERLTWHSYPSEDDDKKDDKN
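Compound inhibition of the preformed complex between 50 nM HP1-beta and 50 nM biotinylated H3K9me3 peptide was read by AlphaScreen. Buffer was PBS pH 7.4 with 0.01% Tween-20. Incubations ran 30 min at room temperature, with 10 ug/mL donor/acceptor beads.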
Numbers without * were called inactive; ? = inconclusive; nt = not tested or not shown; [ ] = another dose, or the depositor's remark. The call rests on the fitted dose curve; in most records, active means well fitted curve in the direction sought with a large enough effect; inconclusive means small, poorly fitted or top-dose-only effect, or another doubt; inactive means no such curve, though single readings can be large; an effect the other way counts as inactive or inconclusive. Potency means the concentration at half of the fitted maximal effect.

SMILES	BAZ2B inh	G9a block	JMJD2A Tudor	Sfp PPTase inh	HP1b chromo inh
CC(C)CCNC(=S)Nc1ccccn1	-13.1%	1µM*	-13.0%	-42.7%	24.3%
Cc1ccc(C(=O)NC(=S)Nc2ccc3[nH]c(=O)[nH]c3c2)cc1	6.8%	50.1µM*	?	-15.5%	11.9%
CCCN(Cc1ccc(N(C)C)cc1)CC1CC1	?	?	?	89.1µM*	6.5%
O=C(NCC(O)CO)c1csc(Nc2cccc3ccccc23)n1 (stereo unspecified)	?	39.8µM*	-26.2%	-18.1%	35.2%
O=C(O)c1cccc(N/N=C/c2ccc(OC(F)(F)F)cc2)c1	?	14.1µM*	?	-0.9%	3.7%
Cc1cc(C)[n+]2[nH]c(N)c(N=Nc3ccccc3)c2n1	?	?	-30.0%	22.4%	-4.7%
COc1cccc(CNCc2ccc(OC)c3ccccc23)c1OC	20µM*	7.1%[2.33 µM]	3.16µM*	-21.5%	39.8µM*
Cc1nc(C(=O)NNC(=O)c2ccccc2)c(C(F)(F)F)o1	-32.6%	4.47µM*	?	44.7µM*	55.2%
CC(=O)N1CCC2(CC1)C(C#N)=C(N)Oc1c2sc2nc(C)cc(C)c12	-34.4%	11.2µM*	-21.2%	-29.1%	43.2%
Cc1cccnc1NC(=O)c1ccc(Br)o1	11.8%	-5.1%	-8.6%	nt	28.0%
N#C/C(=C\c1ccc(N2CCOCC2)o1)C(=O)Nc1ccc(O)cc1	?	39.8µM*	-25.0%	-0.5%	-14.6%
CC12C=C(/C=C/C=C/c3ccccc3)C(C)(C1)C(/C=C/c1ccccc1)CC2=O (stereo unspecified)	nt	nt	nt	-7.7%	nt
Cn1c(N)c(C(=O)COC(=O)Cc2cccs2)c(=O)n(C)c1=O	nt	nt	-10.4%	nt	16.4%
COc1cc(/C=C2/C(=O)NN(c3ccccc3)C2=O)cc(Br)c1O	?	39.8µM*	?	-11.5%	-24.4%
CN(CCCNC(=O)C1CCC(=O)N1Cc1ccccc1Cl)c1ccccc1 (stereo unspecified)	-33.2%	12.2%	-27.3%	20.1%	-3.1%
CSc1nc(C=Nc2ccccc2Cl)c(O)n1Cc1cccc(Cl)c1	-19.1%	nt	79.4µM*	-21.3%	5.3%
CCOC(=O)C1=C(c2ccccc2)OC(N)=C(C#N)C1c1ccco1 (stereo unspecified)	5.3%	44.7µM*	-3.2%	1.4%	41.3%
COc1ccccc1OCC(=O)Nc1cc(C(F)(F)F)ccc1-n1cncn1	0.1%	44.7µM*	-2.8%	nt	44.4%
CCc1ccc2[nH]c(=O)c(CN(Cc3ccc(OC)cc3)Cc3nnnn3CCOC)cc2c1	-36.6%	?	-30.1%	12.6µM*	15.5%
COc1cccc(S(=O)(=O)NCc2ccc(C(=O)N3CCN(C)CC3)cc2)c1	-0.5%	nt	-6.0%	9.1%	19.1%
CCN(Cc1ccccc1)S(=O)(=O)c1ccc(C(=O)N(CCCN(C)C)c2nc3c(F)cccc3s2)cc1	?	?	?	79.4µM*	-6.9%
CC(CCc1ccccc1)NC(=O)Cn1c(=O)nc(-c2ccccc2)c2cc(Cl)ccc21 (stereo unspecified)	-6.0%	2.1%[12.7 µM]	-6.0%	nt	31.7%
CCCN(CC(=O)Nc1ccccc1OC)C(=O)c1cc(-c2cccs2)nn1-c1ccccc1	-3.1%	44.7µM*	-15.2%	nt	29.0%
O=C(O)c1cccc(N2C(=O)C3CC=CCC3C2=O)c1 (stereo unspecified)	1.0%	6.1%[59 µM]	-14.1%	16.0%	27.0%
CCCCCCCCC[n+]1cccc2c3ccccc3ccc21	8.7%	nt	6.3%	-9.3%	42.0%
SMILES	BAZ2B inh	G9a block	JMJD2A Tudor	Sfp PPTase inh	HP1b chromo inh
COc1ccc(/C=N/NC(=O)c2cc(-c3ccccc3)nc3ccccc23)c(C(=O)O)c1OC	-1.2%	3.4%	-0.7%	27.7%	41.5%
COC(=O)c1c(-c2cccs2)csc1NC(=O)c1ccc(Br)cc1	-7.3%	1.58µM*	-10.6%	nt	6.1%
COCc1cc(C)nc2c1C(=O)NC(c1ccc(Br)cc1)N2Cc1ccccc1 (stereo unspecified)	-17.2%	0.2%[59 µM]	0.0%	nt	30.7%
O=S(=O)(NCC(Nc1ccccc1)c1ccccc1)c1ccc(Cl)cc1 (stereo unspecified)	-8.5%	-43.4%[59 µM]	-21.2%	9.8%	9.9%
Cc1ccc(S(=O)(=O)N2CCN(C)CC2)cc1[N+](=O)[O-]	-6.1%	-34.7%[59 µM]	-17.3%	1.7%	21.6%
COc1ccccc1N1CCN(CCCCN2C(=O)CCC2=O)CC1	nt	-9.2%[59 µM]	nt	-10.6%	nt
Cc1onc(C(=O)Nc2sc3c(c2C#N)CCCC3)c1[N+](=O)[O-]	-64.8%	44.7µM*	-20.0%	50.1µM*	-7.5%
Cc1ccc(S(=O)(=O)N2CCOCC2)cc1C(=O)NCCc1ccc(Cl)cc1	nt	nt	-7.6%	nt	-1.6%
O=C(CN1C(=O)C2CCCCN2c2ccc(C(=O)N3CCCC3)cc21)NCc1ccccc1 (stereo unspecified)	-8.7%	1.7%[59 µM]	-19.5%	nt	16.9%[57 µM]
CCOC(=O)c1c(CN2CCOCC2)n(-c2ccccc2)c2cc(Br)c(O)c(CN(C)C)c12	-4.8%	?	?	4.7%	-20.3%
Cc1cc(N2CCN(c3ncccn3)CC2)nc2c(C)cccc12	70.4%	32.6%	12.9%	-8.7%	59.3%
Fc1cccc(CSc2ncnc3c2ncn3C2CCCCO2)c1 (stereo unspecified)	nt	nt	4.1%	nt	37.4%[57 µM]
Cc1nnc(NC(=O)CSc2nc3c([nH]c4ccccc43)c(=O)n2-c2ccc(Cl)cc2)s1	2.2%	16.7%[59 µM]	-1.9%	nt	17.5%[57 µM]
CC(Sc1nc(N2CCOCC2)c2c(c1C#N)CC(C)(C)OC2)C(=O)O (stereo unspecified)	-11.6%	50.1µM*	-5.6%	-15.8%	17.7%
COc1ccc2c(CC(=O)OCC(=O)Nc3cc(C)c(C)cc3[N+](=O)[O-])coc2c1	?	20µM*	?	9.8%	?
NC(=O)c1ccc(NC(=O)c2ccc(COc3ccc(F)cc3)o2)cc1	-0.9%	15.1%[12.7 µM]	10.3%	nt	53.4%
Cc1ccc(S(=O)(=O)n2nc(-c3ccc(Cl)cc3)nc2NCc2ccc(F)cc2)cc1	2.5%	20.8%[59 µM]	15.8%	nt	48.6%

Source: PubChem BioAssay
